Here are results for 67 compounds from ChEMBL document CHEMBL4513216, “Probing the Open Global Health Chemical Diversity Library for Multistage-Active Starting Points for Next-Generation Antimalarials” (ACS Infect Dis, 2020).

Hit rate of the full screen: of about 68,000 compounds, about 2,700 (4%) showed an effect of 50% or more. The entries come from a sample that favours strong results as a whole.

The subject of the assay is Plasmodium berghei. Kind of assay: Screen against P. berghei liver stage (PbLuc), transformed with Luciferase, at 2uM. In kind it is functional, HepG2. As to conditions: tested at 2 uM.
`CC(Sc1nnnn1C1CCOCC1)C(F)(F)F` (configuration not stated): the INHIBITION is on record as 5.55%.
For `CCc1nc(C2CCCN(C(=O)CCn3ccccc3=O)C2)no1` (configuration not stated), the INHIBITION came to 54.92%.
As for `CC(C(=O)NCc1ccnc(N2CCOCC2)c1)n1cccn1` (configuration not stated), the INHIBITION is reported as -7.02%.
In the case of `Cc1ccc(N2CC3(COCCN(Cc4ccccn4)C3)OCC2=O)s1` (configuration not stated), the INHIBITION was determined as 40%.
For `COCC(=O)N1CCn2c(COc3cccnc3)cnc2C1C` (configuration not stated) the value was -28.81%.
As to `Cc1csc(N2CCC(NCC3(O)CCc4ccccc43)CC2)n1` (configuration not stated), the INHIBITION stood at 72.05%.
Consider `COCC1CN(Cc2cccnc2)Cc2nnn(CC3CC3)c21` (configuration not stated), for which the INHIBITION was found to be -94.44%.
In the case of `COCCN1CCOCC12CCN(C(=O)c1ccncc1)CC2`, the INHIBITION is given as -41.59%.
For `O=C(NCc1nnc2ccccn12)N1CCOC(c2cccs2)C1` (configuration not stated), the INHIBITION is reported as 50.46%.
For `Cc1csc(CNC(=O)NC(C)c2ccc3c(c2)OCCO3)n1` (configuration not stated) the value was 39.83%; for `Cn1ccc(CN2CCC(CC(=O)N3CCCC3)CC2)cc1=O`, 14.5%.
On to `CC(NCc1cccnc1)c1cc2c(cc1Br)OCCO2` (configuration not stated), for which the INHIBITION was 52.83%.
Regarding `Cc1cc(C(F)(F)F)c2c(=O)n(Cc3cc(C)on3)n(C)c2n1`, the INHIBITION worked out at 1.36%.
On to `Cc1ccc(C(=O)N(C)CC(=O)NCC(F)(F)F)cn1`, for which the INHIBITION came to 71.4%.
`Cc1ccoc1C(=O)N1CCn2cc(CN3CCCC3)nc2C1`: the INHIBITION was 37.2%.
The value for `Fc1ccc(CN2CCc3ncnc(C4CC4)c3CC2)cc1` was -12.06%; that for `O=C1OCCN1Cc1ncnn1Cc1c(F)cccc1Cl` was 59.94%; that for `Cc1ccc(C(=O)N2CCC3(CCN3c3ncccn3)C2)cn1` (configuration not stated) was -55.08%.
The value for `COc1ccc2c(c1)c(C(=O)Nc1nnn[nH]1)cn2C(C)C` was -2.44%; that for `NC(=O)CN(CC(=O)NCCc1c(F)cccc1F)C1CCCC1` was 14.21%.
For the compound `CCc1oc(C(=O)NC(C)c2ncn[nH]2)cc1CN1CCCC1` (configuration not stated), the INHIBITION is recorded as 38.24%.
`c1cc(CN2CCc3ncc(CN4CCCCC4)n3CC2)cs1`: the INHIBITION was found to be 33.47%.
For `CN(C)C(=O)N1CC(C(=O)NCC2CC2)C2(CCOCC2)C1` (configuration not stated) the value was 55.92%; for `COc1ccc(C)cc1CN1CCn2cccc2C1C` (configuration not stated), 23.27%.
Take `Cc1cc2c(N3CCCC(OCc4cccnc4)C3)ncnc2s1` (configuration not stated): the INHIBITION turned out to be 3.62%.
The value for `Fc1ccc(CN2CCC3(CCCN(c4nncs4)C3)C2)cc1` (configuration not stated) was 3%.
For `COCC1CN(C(=O)c2ccoc2)Cc2cnn(CC3CCOCC3)c21` (configuration not stated), the INHIBITION is -14.61%.
Turning to `CN(Cc1ncc[nH]1)CC(c1cccs1)N1CCOCC1` (configuration not stated), the INHIBITION worked out at 62.46%.
For `CN1CCN(S(=O)(=O)C2CC2)Cc2cccnc21` the value was -5.9%; for `CN1CCC(c2nnc3ccc(C(=O)N4CCCCC4)cn23)C1` (configuration not stated), 23.43%.
For `CN1C[C@H]2CC[C@@H](CC1=O)N2C(=O)c1ccc(-c2ccccc2)[nH]c1=O`, the INHIBITION is -40.36%.
For `Cc1ccc(CN2CC[C@H](c3nnc(COc4ccc(F)cc4)o3)C2)o1` the value was 17.76%; for `Cc1nc(O)c2nnn(C[C@H]3CCCN3C(=O)c3ccccc3C)c2n1`, 83.57%; for `NC(=O)CC1CCN(C(=O)c2cnc(-c3ccccc3F)s2)CC1`, 20.76%.
For `CCC(=O)N1CCN(C(=O)CCn2cccn2)CC1` the value was -27.69%.
Consider `Cn1cc(CC2CC(=O)N(Cc3ccc(Cl)cc3)C2=O)cn1` (configuration not stated), for which the INHIBITION is recorded as 29.4%.
Consider `CC(C1CC1)N(C)C(=O)CCn1cccn1` (configuration not stated), for which the INHIBITION is 31.51%.
As for `CN(C)c1ccc(CNC(=O)NCCc2ccccn2)cn1`, the INHIBITION is 11.2%.
On to `Cc1nc(CNCc2ccc(OC34CCCN(CC3)C4)cc2)n[nH]1` (configuration not stated), for which the INHIBITION is on record as -2.62%.
Turning to `CC(C)CN1CCC2(CCN(Cc3ccoc3)CC2)C1=O`, the INHIBITION was 44.43%.
Consider `O=C(Cn1cccnc1=O)NCCc1ccc2c(c1)OCCO2`, for which the INHIBITION is 0.9%.
`Cc1noc(C)c1C(=O)N1CC[C@H]2C[C@@H](c3nccs3)O[C@@H]2C1`: the INHIBITION was -17.88%.
With `CN(C)CCN1CC(C(=O)N2CCC(c3cc(=O)[nH]cn3)CC2)CC1=O` (configuration not stated), the INHIBITION is 47.64%.
For `CCc1nc(C2CCCN2C(=O)c2c[nH]c(C)n2)no1` (configuration not stated) the value was -72.93%; for `O=C(C1CC1)N1CCCC1c1nnc2n1CCCCC2` (configuration not stated), 58.29%; for `CC(C)C1CN(c2cccc(C#N)n2)CCCN1Cc1ccc(F)cc1` (configuration not stated), 8.26%.
For `CC(=O)N(CCc1nc(-c2cc(C(N)=O)oc2C)cs1)C(C)C` the value was 10.22%; for `CN(CCc1ccccc1)C(=O)c1cc(CN2CCC(O)CC2)on1`, -10.41%.
`Cc1cc(CN(C)C(=O)NCc2ccco2)no1`: the INHIBITION is listed as 66.88%.
Regarding `CCN1CCc2c(cccc2NC(=O)CN(C)C2CCSC2)C1` (configuration not stated), the INHIBITION was 49.21%.
The value for `Cc1ncsc1CN(Cc1ccccc1)Cc1ncc[nH]1` was -43.51%.
For `O=C(O)C(c1ccc2c(c1)OCCO2)N1CCCCCC1` (configuration not stated) the value was 19.56%.
For the compound `COc1cccc(CC(=O)NC2CCCc3cn[nH]c32)c1` (configuration not stated), the INHIBITION is recorded as -1.29%.
`O=C(CCc1ccc(F)cc1)NS(=O)(=O)c1ccc2c(c1)OCCO2`: the INHIBITION is listed as -15.92%.
Turning to `CCC1=NC(SCC(=O)c2ccccc2)c2cc(CC)sc2N1` (configuration not stated), the INHIBITION came out at 63.79%.
For `CN1CCC(NC(=O)Nc2cnn(-c3ccccc3Cl)c2)C1=O` (configuration not stated) the value was 15.75%; for `N#Cc1ccc(C(=O)N2CC[C@H]3[C@H]2CCN3CC2CC2)cc1`, 5.14%.
Turning to `Cc1nsc(NC(=O)N2CCC(C(C)(C)O)CC2)n1`, the INHIBITION is recorded as -0.55%.
Take `CC(Cc1ccco1)NC(=O)Nc1ccc(N2CCCC2)nc1` (configuration not stated): the INHIBITION was found to be 5.91%.
The value for `COc1ccc(-c2cc3nn(CC(=O)NC(C)C)c(=O)n3c(C)n2)cc1` was 22.96%; that for `CCO[C@@H]1C[C@H]2CN(S(=O)(=O)c3cccs3)CCN2C1` was -49.68%.
Consider `O=C(C1CC1)N1CCC2(CCN2Cc2ccc(F)cc2)C1` (configuration not stated), for which the INHIBITION is listed as 31.52%.
`c1nc2n(n1)CC(NCc1nc(-c3ccsc3)no1)CC2` (configuration not stated): the INHIBITION was -14.3%.
The value for `NC(=O)C1(CNCc2csc(-c3cccs3)n2)CCOCC1` was 36.28%; that for `COC1CCN(CCNC(=O)NC(C)c2ccc(F)c(F)c2)CC1` (configuration not stated) was 54.29%.
`CCCc1nn(C2CCN(C(C)C)C2=O)c(=O)o1` (configuration not stated): the INHIBITION turned out to be -78.95%.
On to `CCC(C)NC(=O)c1ccc(-c2ccco2)[nH]c1=O` (configuration not stated), for which the INHIBITION was 31.51%.
